High-throughput results from PubChem BioAssay.
TROY NFkB inh – inhibitors of TROY-driven NF-kB signaling, primary screen, Q293 LMP1-TROYcd cells, NF-kB luciferase, uHTS. Q293 LMP1-TROYcd NF-kB luciferase reporter, 4 h. inhibition, % at 10 µM. 0.98% of 360,000 active. AID 1347056, 2019;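 active means compounds whose plate-normalised and pattern-corrected inhibition of the luciferase reporter signal at the single screening dose is 50% or more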
TWEAK-Fn14 inh – inhibitors of TWEAK-Fn14 signaling, primary screen, luciferase reporter cells, uHTS; TWEAK-stimulated Fn14 reporter cells, luciferase luminescence, 8 h; 2% of 360,000 active; AID 1159606, 2016; inhibition, % at 10 µM; in the data active means inhibition above about 50%
EWS-Fli block – EWS/Fli-driven NR0B1 reporter inhibitors, primary screen, A673 cells, NR0B1 luciferase, luminescence, MLPCN library. viability-normalised. inhibition, % at 12.6 µM. 0.67% of 350,000 active;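 active means mean inhibition of at least 50% after viability correction, with every replicate also passing that limit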;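 further: firefly luciferase signal divided by Alamar Blue viability fluorescence both relative to DMSO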
LGR2 inh – inhibitors of bursicon-induced LGR2 CRE-luciferase signal, primary screen, cell-based, HEK293, CRE-luciferase reporter, bursicon stimulation. Drosophila bursicon receptor LGR2 (rickets). bursicon-stimulated, 4 h. inhibition, % at 9.99 µM. 0.35% of 380,000 active;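 active means drop in luminescence signal, shown as inhibition above about 50% in the replicate tests, limit read from the data, passing the limit was not always enough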;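 further: agonist challenge used bursicon conditioned medium at about half maximal strength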
LMP1 NFkB inh – EBV LMP1-driven NF-kappaB luciferase reporter inhibitors, primary screen, cell-based, luminescence, single point. LMP1-induced NF-kappaB luciferase reporter cells. 0.69% of 350,000 active. AID 504558, 2011. inhibition, % at 12.5 µM; in the data active means inhibition above about 41%;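 further: 0% = neutral control wells and 100% = reference inhibitor control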
Starred values were filed as active, the others as inactive; · = no result given. Compounds with a hit are over-represented: about 2.6% of the library has one in this group of screens.

SMILES	TROY NFkB inh	TWEAK-Fn14 inh	EWS-Fli block	LGR2 inh	LMP1 NFkB inh
CCNC(=O)[C@H]1[C@H](CO)[C@H]2Cn3c(ccc(C4=CCCC4)c3=O)[C@H]2N1C(=O)C1CC1	·	·	0	-7	·
CC(C)CNc1ncnc2c1ncn2[C@H]1CN(Cc2ccc(-c3ccccc3)cc2)C[C@@H](CO)O1	28	51*	5	15	·
Cc1coc2c1C(=O)C(=O)c1c-2ccc2c(C)cccc12	1	26	·	·	79*
Cc1cc(S(=O)(=O)c2ccc(Cl)cc2)nc(S(=O)(=O)c2ccc(Cl)cc2)c1C#N	57*	77*	64*	14	52*
C[C@H](NC(=O)C[C@H]1CC[C@@H](NC(=O)Cc2ccccn2)[C@H](CO)O1)c1ccccc1	·	·	-5	5	·
Cc1ccccc1Oc1nc2c(C)cccn2c(=O)c1/C=C(\C#N)C(=O)Nc1c(C)n(C)n(-c2ccccc2)c1=O	44	52*	18	4	14
CC(=O)c1c(C)[nH]c(C)c1C(C)=O	10	62*	·	·	-3
Cc1ccccc1-n1c(C)cc(/C=C2/C(=N)N3C(c4ccccc4)=CSC3=NC2=O)c1C	8	55*	-7	-12	0
C[C@@H]1CN([C@@H](C)CO)C(=O)c2cccc(NC(=O)c3nc4ccccc4s3)c2O[C@@H]1CN(C)C(=O)Nc1ccccc1	·	·	-20	-5	·
O=C(NC1CC2CCCC(C1)N2Cc1ccccc1)C1CCCCC1 (stereo not drawn)	-14	12	-6	4	1
Cc1cc(C(=O)Nc2ccc3c(c2)OCCO3)c(C)o1	-65	3	·	·	-12
CCCN(C)C[C@@H]1Oc2ncc(C#CCN(C)C)cc2C(=O)N([C@H](C)CO)C[C@@H]1C	·	·	-10	-3	·
COc1ccc(/C=N/NC(=S)Nc2ccccc2[N+](=O)[O-])cc1O	86*	93*	-14	38	-10
COc1ccccc1NC(=O)COC(=O)c1cc2ccccc2cc1O	-4	-32	5	-7	3
Cc1cccc(N2CCN(C(=O)c3cc(S(=O)(=O)N4CCCC4)cn3C)CC2)c1C	18	27	65*	-12	-7
CC(=O)c1ccc(NC(=S)NCc2ccc(Cl)cc2Cl)cc1	57*	3	0	6	-8
COc1cc2cc(-c3ccc(O)cc3O)nc(C)c2cc1OC	-57	7	27	-9	2
COc1ccc(Nc2nc(N3CCCC3)c3ccccc3n2)cc1	46	6	·	·	25
CCO[C@H]1OC(C(=O)NCc2nc3ccccc3[nH]2)=C[C@@H](C2CC2)[C@@H]1CCCO	24	17	61*	-11	4
CCCCn1nnc(NC(=O)Cc2ccc(Cl)cc2)n1	·	74*	·	·	-2
CCOC(=O)N1CCN(C(=O)C2CCC(=O)N(Cc3ccccc3OC)C2)CC1 (stereo not drawn)	-10	-21	-10	-7	46*
C[C@@H]1CCCCO[C@@H](CN(C)C(=O)NC2CCCCC2)[C@H](C)CN([C@H](C)CO)C(=O)c2cc(NC(=O)CCC(F)(F)F)ccc2O1	·	·	11	11	·
CCN(c1ccccc1)S(=O)(=O)c1ccc(C(=O)Nc2cccc(NC(C)=O)c2)cc1	-5	21	4	-1	4
CN(C)P(=O)(Nc1cccc2ccccc12)Nc1cccc2ccccc12	48	76*	13	11	3
COc1ccc(C(C)=O)cc1CSc1nnc(C)s1	11	6	·	·	-6
SMILES	TROY NFkB inh	TWEAK-Fn14 inh	EWS-Fli block	LGR2 inh	LMP1 NFkB inh
C=CCn1c(O)c(N=NC(=S)Nc2ccccc2C)c2cc(S(=O)(=O)N3CCOCC3)ccc21	-10	2	45	14	43*
O=C(C[C@@H]1C[C@H]2c3cc(NS(=O)(=O)c4ccc(F)cc4)ccc3O[C@H]2[C@@H](CO)O1)NC1CCCCC1	·	·	3	-15	·
C[C@@H]1CN([C@H](C)CO)S(=O)(=O)c2ccc(C#CC3CC3)cc2O[C@@H]1CN(C)Cc1ccccn1	·	·	3	16	·
COc1ccc2c(c1)[n+](=O)c(C(C)=O)c(C)n2[O-]	-2	9	·	·	-10
COCC#Cc1ccc([C@H]2[C@@H](CO)N3CCCCN(Cc4cncnc4)C[C@H]23)cc1	·	·	-12	2	·
N#Cc1cccc(C=C(C(=O)c2ccccc2)c2ccccc2)c1	-50	64*	15	26	·
Cc1c(CCC(=O)N2CCC[C@H]2C(=O)O)c(=O)oc2cc3oc4c(c3cc12)CCCC4	-1	76*	·	·	-2
